# Assay results from PubChem BioAssay (NCI).
# About 83,000 compounds went through this panel and 20% of them were active in at least one assay; those are over-represented in the sample as a whole.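 Assay: single dose, 48 h. Readout: percent growth (0 = no net growth; negative = cell death). Active: <10.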 A number with no mark means an inactive call. The source made the active and inactive calls.
# System: NCI-H226 lung
# Experiment: NCI-60 one-dose screen, 48 h (100 = growth as untreated, 0 = no growth, -100 = all killed)
# Settings: 10 µM unless noted
# Method: Growth inhibition of the NCI-H226 human Non-Small Cell Lung tumor cell line is measured as a screen for anti-cancer activity. Cells are grown in 96 well plates and exposed to the test compound for 48 hours. Compounds are tested at a single concentration, which is 10^-5 M for most compounds. The reported endpoint is percent growth (GI% or GIPRCNT), where numbers from 0 - 100% represent growth inhibition, and numbers from -100% - 0 represent cell death. For example, a value of 40 represents 60% growth inhibition. A value of 0 means no net growth occurred over the course of the experiment. A value of -40 indicates 40% of cells at the beginning of the experiment died by the end of the experiment. A value of -100 means all cells are dead at the end of the experiment.
# NCI-60 Human Tumor Cell Lines Screen was performed using the standard one-dose NCI protocol, which is described in more detail at https://dtp.cancer.gov/discovery_development/nci-60/default.htm.
# Compounds with GIPRCNT values below 10 were considered active. Activity score was based on GIPRCNT using the following formula: […]
# Score is 0 for GIPRCNT values of 100 or above, 50 for GIPRCNT values of 0, and 100 for GIPRCNT values of -100.
row,SMILES,growth
1,COC(=O)[C@H](Cc1ccccc1)NC(=O)c1csc([C@@H](C[C@H](C(C)C)N(C)C(=O)[C@@H](NC(=O)[C@H]2CCCCN2C)C2CC2)OC(C)=O)n1,27.7%
2,COc1ccc(/C=C\c2cc(OC)c(OC)c(OC)c2)cc1NC(=O)/C=C/c1ccc(OC)c(OC)c1,35.9%
3,CCn1c2ccccc2c2cc(C(=O)c3cccc4c3CCCN4)ccc21,92.2%
4,CC(CO)NC1CCCCC1 (stereo not given),119%
5,C[C@]12CC[C@H]3[C@@H](CC4SC(N)=NC45C/C(=N/NC(N)=O)CC[C@]35C)[C@@H]1CCC2=O (stereo not given in full),108%
6,C/C(=C\c1ccn(-c2ccc(N)cc2C(F)(F)F)n1)[C@@H]1C[C@@H]2O[C@]2(C)CCC[C@H](C)[C@H](O)[C@@H](C)C(=O)C(C)(C)[C@@H](O)CC(=O)O1,59.4%
7,O=[N+]([O-])CC(c1ccccc1Cl)c1c(-c2ccccc2)[nH]c2ccccc12 (stereo not given),30.9%
8,CCCCOc1ccc(C(N)Cc2ccccc2)cc1 (stereo not given),112%
9,c1cnc2[nH]cc(-c3csc(-c4cn(CCCCN5CCOCC5)c5ccccc45)n3)c2c1,72.4%
10,CN[C@]1(c2ccccc2Cl)CCCC[C@H]1NCCCN1CCN(C)CC1,94.5%
11,CCOC(=O)N1CC1,104%
12,CC(C)[C@@H]1NC(=O)[C@]2(C)CSC(=N2)c2csc(n2)CNC(=O)C[C@@H](/C=C/CCS)OC1=O,0.257% (active)
13,COC(=O)[C@H](Cc1ccccc1)NC(=O)c1csc([C@@H](C[C@H](C(C)C)N(C)C(=O)[C@@H](NC(=O)[C@H]2CCCN2C)C2CC2)OC(C)=O)n1,58%
14,CC[C@H](C)[C@H](NC(=O)c1nccn1C)C(=O)N(C)[C@H](C[C@@H](OC(C)=O)c1nc(C(=O)N[C@@H](Cc2ccccc2)C[C@H](C)C(=O)OC)cs1)C(C)C,37.1%
15,CC1(C)C(C(=O)c2cn(CCCCF)c3ccccc23)C1(C)C,82.1%
16,CCCCN1CCCC[C@@H]1C(=O)N[C@H](C(=O)N(C)[C@H](CCc1nc(C(=O)N[C@@H](Cc2ccccc2)C[C@H](C)C(=O)OC)cs1)C(C)C)[C@@H](C)CC,84%
17,Cc1ccc(S(=O)(=O)F)cc1C(=O)O,95.8%
18,CN(C)C1C(=O)C(C(N)=O)=C(O)C2(O)C(=O)C3=C(O)c4c(O)cccc4C(C)(O)C3CC12.[Cl][Sb]([Cl])[Cl] (stereo not given),86.6%
19,ClCCN(CCCl)c1ccc(/C=N/Nc2ncnc3nc[nH]c23)cc1,79%
20,CCOC(=O)C(Cc1ccc(N(CCCl)CCCl)cc1)NC(=O)C(CC(C)C)NC(C)=O (stereo not given),50%

row,SMILES,growth
1,CC[S][Hg][Cl],113%
2,COC(=O)[C@@H](NC(=O)c1cn(CCC2CCCCC2)c2ccccc12)C(C)(C)C,58.6%
3,COc1ccc(S(=O)(=O)Nc2c(/C=C\c3cc(OC)c(OC)c(OC)c3)ccc(OC)c2O)cc1OC,29%
4,Nc1c(F)cc(-c2nc3cc(F)ccc3[se]2)cc1Br,-16.3% (active)
5,COC(=O)[C@@H](C[C@H](Cc1ccccc1)NC(=O)c1csc([C@@H](C[C@H](C(C)C)N(C)C(=O)[C@@H](NC(=O)[C@H]2CCCCN2C)C(C)C)OC(C)=O)n1)NC(=O)OCc1ccccc1,-36.8% [9.5 µM] (active)
6,CCCCCSC1C2C(=O)C(Br)=CC13CCNc1c(O)c4c5c(c13)=[N+]2CCC=5C=N4 (stereo not given),-5.15% (active)
7,CC[C@]12C=CCN3CC[C@@]4(c5ccc(OC)cc5N(C)[C@H]4[C@@](O)(C(=O)OC)[C@@H]1OC(=O)CCCC[P+](c1ccccc1)(c1ccccc1)c1ccccc1)[C@@H]32,15.1%
8,O=C(N/N=C\c1ccc(N(CCCl)CCCl)cc1Cl)c1cccnc1,-48.5% (active)
9,COC(=O)[C@@H](C)C[C@H](Cc1ccccc1)NC(=O)c1csc([C@@H](C[C@H](C(C)C)N(C)C(=O)[C@@H](NC(=O)CN(C)C)C2CC2)OC(C)=O)n1,19.1%
10,N#C[Se]CCN1C(=O)c2ccccc2C1=O,36.3%
11,CCCC[C@H](NC(=O)[C@H]1CCCN1C)C(=O)N(C)[C@H](C[C@@H](OC(C)=O)c1nc(C(=O)N[C@@H](Cc2ccccc2)C[C@H](C)C(=O)OCC)cs1)C(C)C,37.2%
12,CC[C@H](C)[C@H](NC(=O)C12C3C4C1C1C2C3C41NC)C(=O)N(C)[C@H](C[C@@H](OC(C)=O)c1nc(C(=O)N[C@@H](Cc2ccccc2)C[C@H](C)C(=O)OC)cs1)C(C)C (stereo not given in full),41.4%
13,Nc1cc2nc3ccccc3nc2cc1N,85.6%
14,CC1=C(O)[C@@](C)(CCCCC[C@H](C)CCCCc2ccc(O)cc2)OOC1=O,107%
15,N#CCCNc1ccccc1,106%
16,COc1cccc(/C=C/[N+](=O)[O-])c1,65.2%
17,CC(=O)c1ccc(C(=O)NCC2CCC3(CC2)OOC2(CCCCC2)OO3)cc1,85.8%
18,CN1CCCCC1C(C)(O)c1ccccc1 (stereo not given),99.7%
19,COc1ccc(/C=C\c2cc(OC)c(OC)c(OC)c2)c(NS(=O)(=O)c2ccc(F)cc2)c1O,35.1%
20,COc1ccc(O)c(CNC(=O)CN2CCCC2=O)c1,99.4%
